The full list was thinned out, with hits kept by preference.
C diff growth = inhibitors of Clostridium difficile growth | Clostridium difficile clinical isolate growth, OD600, 24 h; hits give low values | growth activity, negative = inhibition, % at 16 µg/mL (by protocol) | 0.25% of 86,000 active | AID 1259249;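 active means mean growth activity at or below -80% and every replicate also at or below -80%; inconclusive means mean at or below -80% but some replicate above -80%; inactive means mean growth activity above -80%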;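 further: 0% = DMSO wells and -100% = levofloxacin 16 µg/mL wells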
T cruzi growth-1 = inhibitors of T. cruzi proliferation; inhibition, % at 8.34 µM; 5.9% of 77,000 active; T. cruzi beta-gal in NIH3T3, GalScreen luminescence, 90 h;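 active means mean inhibition above about 93%, with at least 55% of replicates each passing it, limit read from the data, passing the limit was not always enough; inconclusive means only one of those two conditions holds; inactive means neither condition holds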
T cruzi growth-2 = blocks T. cruzi growth in NIH3T3 host cells | shares compounds with T cruzi growth-1 | T. cruzi beta-gal in NIH3T3, GalScreen luminescence, 90 h | inhibition, % at 8.35 µM | 72% of 5,600 active;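 active means mean replicate inhibition above about 95% and at least 55% of replicates individually reaching it, limit read from the data; inconclusive means only one of the two criteria is met; inactive means neither criterion is met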
T cruzi growth-3 = blocks T. cruzi growth in NIH3T3 host cells | shares compounds with T cruzi growth-1 | inhibition, % at 2.09 µM | AID 651740 | T. cruzi beta-gal in NIH3T3, GalScreen luminescence, 90 h | 21% of 5,600 active;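 active means mean inhibition above about 95%, with at least 55% of replicates also reaching it, limit read from the data; inconclusive means meets just one of the two conditions; inactive means meets neither condition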;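 further: plate controls were neutral control median for no effect and positive control median for full effect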
NIH3T3 tox = kills mouse NIH/3T3 fibroblasts | 14% of 5,600 active | shares compounds with T cruzi growth-1 | NIH/3T3 viability, CellTiter-Glo ATP luminescence, 90 h | cytotoxicity (signal decrease), % at 8.35 µM;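 active means mean signal decrease across replicates above about 35% based on untreated-well scatter, with enough replicates individually passing, limit read from the data; inconclusive means no rule stated though some were filed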;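 further: 0% = median of neutral control wells and 100% = median of positive control wells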
NIH3T3 tox 2 = kills mouse NIH/3T3 fibroblasts | NIH/3T3 viability, CellTiter-Glo ATP luminescence, 90 h | shares compounds with T cruzi growth-1 | 56% of 5,600 active | inhibition, % at 24.9 µM;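 active means mean loss of cell viability signal at or above a set limit, and enough replicates individually reaching it; inconclusive means meets only the mean limit or only the replicate share; inactive means meets neither condition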;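 further: 0% = median of neutral control wells and 100% = median of positive control wells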
Active calls of the source: *; ? = inconclusive; . = not tested or not shown; ! = not active in a repeat.

SMILES	C diff growth	T cruzi growth-1	T cruzi growth-2	T cruzi growth-3	NIH3T3 tox	NIH3T3 tox 2
CC(C)C#Cc1ccc2c(c1)O[C@@H](CN(C)Cc1cccnc1)[C@@H](C)CN([C@@H](C)CO)S2(=O)=O	7	97	.	.	.	.
O=S(=O)(N[C@H]1CC[C@@H](CCn2cc(-c3ccc(F)cc3)nn2)O[C@@H]1CO)c1ccccc1F	-8	2	.	.	.	.
O=C(Nc1ccc2c(c1)[C@H]1C[C@@H](CC(=O)N3CCc4ccccc4C3)O[C@@H](CO)[C@H]1O2)Nc1ccccc1F	6	.	.	.	.	.
C[C@@H]1CN([C@@H](C)CO)S(=O)(=O)c2ccc(C#Cc3ccccn3)cc2O[C@H]1CN(C)Cc1cccc(F)c1	-3	120*	97*	94	19	-54
C[C@H]1CN([C@@H](C)CO)S(=O)(=O)c2ccc(-c3ccncc3)cc2O[C@H]1CN(C)Cc1ccc(Oc2ccccc2)cc1	31	124	.	.	.	.
COCc1cn(CC[C@H]2CC[C@H](NC(=O)c3ccc(F)cc3)[C@@H](CO)O2)nn1	2	-4	.	.	.	.
C[C@H]1CCCCO[C@@H](CN(C)Cc2ccccc2)[C@@H](C)CN([C@@H](C)CO)C(=O)c2cc(NS(=O)(=O)c3cn(C)cn3)ccc2O1	5	.	.	.	.	.
C[C@@H]1CCCCO[C@@H](CN(C)Cc2ccc3c(c2)OCO3)[C@H](C)CN([C@@H](C)CO)C(=O)c2cc(NC(=O)Nc3ccc(C(F)(F)F)cc3)ccc2O1	-70	?	99*	111*	31	53*
COc1ccc(NC(=O)N(C)C[C@@H]2OCCCC[C@H](C)Oc3ccc(NC(=O)c4ccncc4)cc3C(=O)N([C@H](C)CO)C[C@H]2C)cc1	-1	27	.	.	.	.
C[C@H](CO)N1C[C@H](C)[C@@H](CN(C)Cc2cccnc2)Oc2cc(-c3cccnc3)ccc2S1(=O)=O	1	101*!	67	45	20	64*
N#C[C@@H]1[C@@H](c2ccc(C#CC3CCCC3)cc2)[C@@H](CO)N1C(=O)Cc1ccccn1	-3	.	.	.	.	.
C[C@@H]1CN([C@@H](C)CO)S(=O)(=O)c2ccc(C#Cc3ccccn3)cc2O[C@H]1CN(C)C	-2	.	.	.	.	.
COCC#Cc1ccc([C@H]2[C@H](CO)N3CCCCN(Cc4cccnc4)C[C@@H]23)cc1	1	102*	101*	86	13	5
CC(C)CC#Cc1ccc2c(c1)O[C@H](CN(C)C(=O)Nc1ccccc1)[C@H](C)CN([C@H](C)CO)S2(=O)=O	23	126*	100*	107*	-10	106*
COc1ccccc1-c1ccc([C@@H]2[C@H]3CN(C(=O)NC4CCCC4)CCCCN3[C@H]2CO)cc1	8	68	.	.	.	.
C[C@@H]1CN([C@H](C)CO)S(=O)(=O)c2ccc(C3=CCCCC3)cc2O[C@H]1CN(C)C(=O)Cc1ccncc1	-2	100*	103*	66	28	36*
N#Cc1cccc(-c2ccc([C@@H]3[C@@H](CO)N4CCCCN(C(=O)Nc5ccccc5)C[C@@H]34)cc2)c1	16	108*	107*	70	42*	93*
COc1ccc(NC(=O)N2CCCCN3[C@H](CO)[C@@H](c4ccc(-c5ccccc5C)cc4)[C@H]3C2)cc1	21	109*	103*	79	40*	103*
C[C@H]1CN([C@@H](C)CO)C(=O)c2cccc(NS(=O)(=O)c3cn(C)cn3)c2O[C@@H]1CN(C)S(=O)(=O)c1cn(C)cn1	-6	-23	.	.	.	.
COCC(=O)N(C)C[C@H]1Oc2cc(C#CCN(C)C)ccc2S(=O)(=O)N([C@@H](C)CO)C[C@H]1C	-2	-4	.	.	.	.
N#C[C@H]1[C@H](c2ccc(C#CC3CCCC3)cc2)[C@@H](CO)N1S(=O)(=O)c1ccccc1	8	100*	96*	99*	-13	106*
C/C=C/c1ccc2c(c1)O[C@H](CN(C)Cc1ccc(F)cc1)[C@@H](C)CN([C@@H](C)CO)S2(=O)=O	31	117*	?	89	8	104*
C[C@H]1CN([C@@H](C)CO)S(=O)(=O)c2ccc(-c3ccccc3F)cc2O[C@@H]1CN(C)Cc1ccncc1	-5	116*	101*	100*	40*	104*
COCC(=O)N1[C@H](CN(C)C(=O)c2cccnc2)[C@@H](c2ccccc2)[C@@H]1CO	-2	0	.	.	.	.
CCCC#Cc1ccc2c(c1)O[C@@H](CN(C)CC1CC1)[C@@H](C)CN([C@@H](C)CO)S2(=O)=O	.	31	.	.	.	.
SMILES	C diff growth	T cruzi growth-1	T cruzi growth-2	T cruzi growth-3	NIH3T3 tox	NIH3T3 tox 2
C/C=C/c1ccc([C@H]2[C@@H](C#N)N(c3nc(CC)cs3)[C@H]2CO)cc1	-7	109*	103*	111*	19	?
CCCNC(=O)[C@H]1[C@H](CO)[C@H]2Cn3c(ccc(/C=C/c4ccccc4)c3=O)[C@@H]1N2CCC	-1	4	.	.	.	.
CN(C)CC(=O)N[C@H]1CC[C@@H](CC(=O)NCCN2CCCCC2)O[C@H]1CO	5	-52	.	.	.	.
CC(C)NC(=O)Nc1ccc2c(c1)C(=O)N([C@H](C)CO)C[C@@H](C)[C@H](CN(C)Cc1ccc(-c3ccccc3)cc1)O2	-10	-157	.	.	.	.
CN(C)CC(=O)N1[C@H](C#N)[C@@H](c2ccc(C#CC3CCCCC3)cc2)[C@H]1CO	0	109*	107*	73	1	102*
O=C(C1CCCC1)N1CC2(C1)[C@@H](c1ccccc1)[C@@H](CO)N2Cc1ccccc1F	3	.	.	.	.	.
CN(C)CC#Cc1ccc([C@H]2[C@@H](CO)N3C(=O)CN(C(=O)c4ccccc4)C[C@H]23)cc1	1	.	.	.	.	.
Cc1noc(C)c1S(=O)(=O)N(C)C[C@@H]1OCCCC[C@@H](C)Oc2ccc(NS(=O)(=O)c3ccc(F)cc3)cc2C(=O)N([C@@H](C)CO)C[C@@H]1C	-1	56	.	.	.	.
COc1ccc(CN(C)C[C@H]2Oc3ccc(NC(=O)Nc4cccc5ccccc45)cc3C(=O)N([C@@H](C)CO)C[C@H]2C)cc1	30	62	.	.	.	.
COc1ccc(S(=O)(=O)Nc2ccc3c(c2)C(=O)N([C@@H](C)CO)C[C@H](C)[C@@H](CN(C)Cc2ccc(C(F)(F)F)cc2)OCCCC[C@H](C)O3)cc1	14	89	.	.	.	.
N#C[C@@H]1[C@@H](c2ccc(C3=CCCCC3)cc2)[C@@H](CO)N1C(=O)c1ccccn1	7	102*	72	3	-7	5
N#C[C@@H]1[C@@H](c2ccc(-c3ccccc3)cc2)[C@H](CO)N1C(=O)Cc1ccccc1	2	84	.	.	.	.
C[C@H]1CN([C@@H](C)CO)S(=O)(=O)c2ccc(/C=C/c3ccccc3)cc2O[C@H]1CN(C)C(=O)c1ccc2c(c1)OCO2	11	?	103*	93	33	?
